Bioassay records: PubChem BioAssay, National Center for Advancing Translational Sciences (NCATS)
AMA1-RON2 inh – AMA1-RON2 (P. falciparum) interaction inhibition; AlphaScreen AMA1-biotinylated RON2 peptide binding; Potency, µM (series often up to 58.2 µM), inactives show at the highest dose activity change, negative = inhibition, hits mostly inhibitors; actives 0.2% (n = 360,000);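 also: 0% = vehicle wells and -100% = peptide control; nearly all actives have a fitted effect of over 45% in size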
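AMA1 (3D7) with his tag at 25 nM final met compounds first, then biotinylated RON2 peptide at 25 nM; detection used donor plus acceptor beads, 10 µg/mL apiece, read by AlphaScreen after 30 min at room temperature.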
Pf growth 96h – P. falciparum growth inhibition at 96 hour, primary screen for plastid delayed-death inhibitors; P. falciparum luciferase reporter growth, 96 h; Potency, µM (series often up to 28.7 µM), without a hit: at the top dose activity change, negative = inhibition, most hits filed as inhibitors; actives 6.9% (n = 320,000)
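Erythrocytes infected with luciferase-expressing P. falciparum were dispensed at 2% hematocrit and 0.05% parasitemia (final), then incubated with compounds 96 hours at 37 C in 5% CO2. Luminescence after detection reagent addition reported growth.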
HCV inh – blocks hepatitis C virus; actives 3.4% (n = 340,000); Potency, µM (highest dose often 41.8 µM), for the others: at the top dose activity change, negative = inhibition, hits mostly inhibitors; Huh7.5.1 HCVcc-Cre infection, luciferase reporter, 44 h
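Reporter virus HCVcc-Cre (~0.5 moi) infects cells exposed to compound; seeding density 1,000 cells/well with 4 h settling beforehand. Luminescence, 15 sec read, taken 44 h post-infection following a 15 min RT substrate incubation.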
Pf growth 48h – inhibits P. falciparum growth in the first generation, 48 h; Potency, µM (series often up to 28.7 µM), for the others: top-dose activity change, negative = inhibition, hits mostly inhibitors; actives 5.9% (n = 310,000); P. falciparum luciferase growth in erythrocytes, 48 h
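In quantitative HTS format, infected erythrocytes bearing luciferase-reporter parasites were treated for a single generation at 37 C. Luminescence after adding detection reagent served as the growth measure.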
An asterisk follows results filed as active; ? = inconclusive; / = no result given; [ ] = dose if it differs, or a comment. This is a sample that favours compounds with a hit; in the whole collection about 11% have one here. Calls follow the shape of the dose curve; as a rule, active = well fitted curve in the direction sought with a large enough effect; inconclusive = small, poorly fitted or top-dose-only effect, or another doubt; inactive = no such curve, though single readings can be large; an effect the other way counts as inactive or inconclusive. Unless noted, % is scaled to controls: 0 for no effect and ±100 for the full control effect; potency is read from the fitted curve at half-maximal effect.

SMILES	AMA1-RON2 inh	Pf growth 96h	HCV inh	Pf growth 48h
CCOC(=O)[C@@H]1[C@H]2COc3ccc(Br)cc3[C@@H]2N2C(=O)N(c3ccc(Br)cc3)C(=O)[C@@]12C	-2%	/	-8%	/
O=C(Nc1ccccc1)c1cc([N+](=O)[O-])ccc1Cl	2%	42%	?	44%
CCOC(=O)c1c(-c2ccccc2)csc1NC(=O)CSc1nnc(C)s1	7%	?	?	2.9µM*
N#CC1=C(SCC(=O)c2ccc(Br)cc2)NC2=C(C(=O)CCC2)C1c1ccco1 (stereo not drawn)	-5%	/	4.5µM*	?
COC(=O)C1=C(C)N(c2ccc(S(N)(=O)=O)cc2)C(=O)C1	0%	86%	10%	/
COc1ccc(C(C(=O)NC2CCCC2)N(C(=O)c2ccoc2C)c2ccc(C)cc2)cc1 (stereo not drawn)	-11%	?	-12%	10µM*
COc1ccccc1CNC(=O)c1ccccc1NC(=O)C1=C(C)OCCS1	-3%	-55%	-18%	?
O=C(Nc1ccn(Cc2c(F)c(F)cc(F)c2F)n1)c1cccc(Cn2cc([N+](=O)[O-])cn2)c1	0%	9.3µM*	-19%	/
COc1ccc(-c2cc(=O)[nH][nH]2)cc1OC	-7%	/	?	12µM*
COc1ccc(CCN2C(=O)c3ccccc3C2c2nnnn2C(C)C)cc1OC (stereo not drawn)	2%	/	/	/
O=C(COc1ccc(S(=O)(=O)N2CCCC2)cc1Cl)NC1CCCC1	-5%	/	-6%	9.3µM*
O=C(CCCN1C(=O)c2ccccc2C1=O)N1CCCCC1	2%	5.2µM*	3%	25%
COc1ccccc1Nc1c2ccccc2nc2ccccc12	-3%	2.3µM*	10µM*	7.4µM*
Cc1ccc(C(=O)NC2CCCCCCC2)cc1S(=O)(=O)N1CCOCC1	6%	9.3µM*	?	?
NC(=O)c1ccc(OCC(F)(F)C(F)(F)C(F)(F)C(F)(F)C(F)(F)C(F)F)cc1	-4%	12µM*	0%	7%
COc1ccccc1CNC(=O)C(=O)NCC1CCCN1S(=O)(=O)c1cccs1 (stereo not drawn)	-7%	0%	24%	12µM*
COc1cc(C)c(Cl)cc1S(=O)(=O)N1CCCC1	14%	?	-8%	-3%
CCCSC1=N/C(=C/c2ccsc2)C(=O)N1c1ccccc1	10%	11%	?	?
COc1cc(OC)c(NC(=O)CS(=O)(=O)Cc2nc(-c3ccc(C)cc3)oc2C)cc1Cl	-7%	8.3µM*	?	/
Cc1ccc(C(=O)CN2C(=O)NC3(CCc4ccccc43)C2=O)s1 (stereo not drawn)	-11%	?	-19%	?
CCCSc1ccc([C@H]2N[C@@](Cc3ccccc3)(C(=O)OC)[C@H]3C(=O)N(CC)C(=O)[C@@H]23)cc1	1%	1µM*	?	1.5µM*
Cc1nn2c(NCc3ccccn3)c3c(nc2c1-c1ccccc1)CCC3	51%	4.7µM*	-67%	?
CC(C)CNC(=O)c1c(N)n(/N=C/c2cccnc2)c2nc3ccccc3nc12	/	3.3µM*	7%	6%
CCCCn1c(=N)n(CC(=O)c2ccc(Br)s2)c2ccccc21	-4%	12µM*	?	10µM*
CCc1nnc(NC(=O)CN2CCN(c3nc(-c4ccccc4)cs3)CC2)s1	-6%	9.3µM*	-19%	10µM*
SMILES	AMA1-RON2 inh	Pf growth 96h	HCV inh	Pf growth 48h
Cc1ccc2nc(-c3cc(-c4ccccc4)no3)cn2c1	-12%	251%	-2%	163%
CC(c1ccco1)N(C(=O)c1cccc(S(=O)(=O)N(C)C)c1)c1ccccn1 (stereo not drawn)	2%	-3%	7%	19%
CCN1CC(CN(C)Cc2cn(-c3ccc(C)cc3)nc2-c2cccc(C)c2)CC1=O (stereo not drawn)	-6%	?	-12%	10µM*
CCc1ccc(CN2C(=O)c3ccccc3C2C(=O)NC(C)CC)cc1 (stereo not drawn)	0%	-7%	4%	-1%[0.00184 µM]
Cc1ccc(NC(=O)CNC(=O)c2ccco2)cc1	-10%	-9%	10%	97%
CCc1nc(C)ccc1OC(=O)C12CC3CC(CC(C3)C1)C2	-27%	0.59µM*	0%	-12%
Cc1ccc(-c2c(CC(=O)O)c(C)nc3sc4c(c23)CCCC4)cc1	-8%	7%	11%	15%
Cc1cc(C)c2nc(SC(C)C#N)cc(C)c2c1 (stereo not drawn)	10%	16%	10µM*	/
COc1cccc(-n2c(SCC(N)=O)nc3c([nH]c4ccccc43)c2=O)c1	-1%	/	-12%	3%
COc1ccccc1N1CCN(C(=O)CCCCCn2c(=O)[nH]c3ccsc3c2=O)CC1	5%	0%	9%	13µM*
CCn1c(SCC(=O)OC(C)C)nnc1-c1ccccc1OC	-3%	35%	31%	-20%
OCCNc1nc(Nc2cccc(O)c2)nc2ccccc12	-17%	0.1µM*	-14%	2.3µM*
CCc1nnc(NC(=O)[C@@H](NC(=O)c2cccc(S(=O)(=O)N3CCOCC3)c2)C(C)C)s1	-13%	?	-6%	?
CCc1ccc(CN2CCC(C(=O)Nc3ccc(-n4nc(C)cc4C)cc3)CC2)o1	-5%	?	?	6.6µM*
Brc1nnc2n1-c1ccccc1Sc1ccccc1-2	-7%	8.3µM*	16%	12µM*
O=C1CCCN1CCCNc1ncnc2c1[nH]c1ccc(Cl)cc12	6%	?	?	?
O=C1Cc2ccccc2Sc2ccccc21	-1%	41%	0%	50%
CCOc1ccccc1NC(=O)COC(=O)c1c(CC)noc1C	-9%	17%	?	3%
COc1cc2[nH]c(=O)n(CCC(=O)NCCCN3CCN(c4ccccc4F)CC3)c(=O)c2cc1OC	2%	?	-6%	?
Cc1ccccc1CCNC(=O)C1CCN(S(=O)(=O)c2ccc(-n3cnnn3)cc2)CC1	-12%	13µM*	1%	?
Cn1ncc(Cl)c1C(=O)N1CCN(C(=O)c2ccco2)CC1	-13%	-29%	1%	5%
COc1cc(OC)cc(C(=O)NC(C(=O)Nc2ccc3nc(C)sc3c2)C(C)C)c1 (stereo not drawn)	-2%	6.6µM*	?	3.3µM*
Cc1ccccc1NC(=S)N(Cc1ccccn1)Cc1ccccc1Cl	72%	?	-22%	?
O=C(O)CSc1nc2c(c(C(F)(F)F)n1)CCc1ccccc1-2	-11%	33%	-9%	11%
CC(=O)CSc1ncnc2sc3c(c12)CCCC3	-3%	34%	10µM*	18%
C=CCN1C(=O)c2ccc(C(=O)N3CCN(c4ccccc4OC)CC3)cc2C1=O	-12%	11%	-22%	?
CN1CCN(c2nc3c(c(=O)[nH]c(=O)n3C)n2Cc2ccccc2)CC1	-16%	0.59µM*	14%	5%
